# ClpP mod: qHTS Assay for Activators of ClpP. ATP-dependent Clp protease proteolytic subunit (Bacillus subtilis (strain 168)), P80244. purified B. subtilis ClpP, FRET peptide cleavage, 20 min. Potency, µM (doses to about 57.5 µM), for the others: top-dose activity change, negative = active. 1.9% of 340,000 active. AID 651965, 2013; active means well fitted falling curve with a large enough effect; inconclusive means small, poorly fitted or top-dose-only effect; inactive means no such curve, though single readings can be large or run the other way; further: the source files actives as falling curves though it sought activators and does not explain the sign; nearly all actives have a fitted effect of over 65% in size
# Target sequence (P80244 whole entry, looked up): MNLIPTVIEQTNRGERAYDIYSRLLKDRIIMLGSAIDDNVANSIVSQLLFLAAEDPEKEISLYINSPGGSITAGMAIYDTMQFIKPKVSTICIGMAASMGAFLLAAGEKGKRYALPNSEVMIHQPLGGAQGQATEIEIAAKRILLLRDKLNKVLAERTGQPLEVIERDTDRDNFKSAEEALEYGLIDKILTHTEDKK
#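 Buffer: 100 mM Tris/HCl pH8, 100 mM KCl, 0.05% low protease BSA, 2.5% glycerol, 0.01% Tween-20. ClpP 10 microg/mL final; 20 min RT; delta FRET normalized to ADEP and DMSO controls.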
# PINK1 expr mod: changes PINK1 expression. Potency, µM (top dose mostly 76.6 µM), for inactives: top-dose activation (PINK1 increase), hits mostly activators. 0.2% of 410,000 active. AID 624263. PINK1 immunofluorescence, high-content cytometry, 24 h; active means well fitted activation curve with a large enough effect; inconclusive means small, poorly fitted or top-dose-only effect; cell line not stated here; further: % of control where 0% means no effect; nearly all actives have a fitted effect of over 65% in size
#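 Decision-based qHTS: stable cells, 24 h exposure to five compound concentrations, CCCP as control. Fixed cells stained for PINK1 plus nuclear, mitochondrial and cell markers, cytometer read.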
# Gal4-VP16 FLuc: inhibits Gal4-VP16 luciferase reporter, ROR gamma counter-screen | Drosophila S2 Gal4-VP16 UAS-luciferase, luminescence, 20 h | Potency, µM (series often up to 53.6 µM), for the others: top-dose activity, negative = inhibition, usual class: inhibitors | 3.5% of 310,000 active | AID 2546;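 further: Gal4-VP16 expression switched on by copper sulfate through the metallothionein promoter; on the % scale 0 is the no-effect control and ±100 the full control effect; nearly all actives have a fitted effect of over 50% in size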
# Sfp inh: inhibitors of Bacillus subtilis Sfp phosphopantetheinyl transferase. Q9F4F7. Biochemical Sfp PPTase activity, qHTS. Potency, µM, without a hit: largest response in the series, negative = inhibition, usual class: inhibitors. 3.5% of 310,000 active;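 further: the enzyme is Sfp with the accession as filed and its product quenches rhodamine fluorescence; 0% = enzyme reaction without inhibitor and -100% = no enzyme wells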
#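 With Hepes-Na pH 7.6 buffer containing 10 mM MgCl2, Sfp (15 nM) modified BHQ-2-YbbR (12.5 uM) using rhodamine-CoA (5 uM). Two reads 30 minutes apart at 525/598 nm yielded each well's rate.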
# Epigenetic derep: epigenetic control regulation, reporter derepression. murine LDR cells, GFP reporter derepression, 30 h. Potency, µM (series often up to 53.9 µM), for inactives: top-dose GFP activation, usual class: activators. 0.2% of 280,000 active. AID 1865; further: % of control where 0% means no effect; nearly all actives have a fitted effect of over 60% in size
#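 Derepression of a silenced CMV-GFP reporter in murine LDR cells is scored by enumerating GFP-positive cells with a laser-scanning microplate cytometer after 30 hours of treatment at 37 C.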
# RORgamma inh: inhibitors of mouse ROR gamma transcriptional activity; 5.4% of 310,000 active; Drosophila S2 Gal4-RORgamma UAS-luciferase reporter, 20 h; Potency, µM (series often up to 53.6 µM), inactives show at the top dose activity change, negative = inhibition, actives largely listed as inhibitors; further: on the % scale 0 is the no-effect control and ±100 the full control effect; nearly all actives have a fitted effect of over 60% in size
# Target sequence (P51450 whole entry, looked up, the tested form may be a part): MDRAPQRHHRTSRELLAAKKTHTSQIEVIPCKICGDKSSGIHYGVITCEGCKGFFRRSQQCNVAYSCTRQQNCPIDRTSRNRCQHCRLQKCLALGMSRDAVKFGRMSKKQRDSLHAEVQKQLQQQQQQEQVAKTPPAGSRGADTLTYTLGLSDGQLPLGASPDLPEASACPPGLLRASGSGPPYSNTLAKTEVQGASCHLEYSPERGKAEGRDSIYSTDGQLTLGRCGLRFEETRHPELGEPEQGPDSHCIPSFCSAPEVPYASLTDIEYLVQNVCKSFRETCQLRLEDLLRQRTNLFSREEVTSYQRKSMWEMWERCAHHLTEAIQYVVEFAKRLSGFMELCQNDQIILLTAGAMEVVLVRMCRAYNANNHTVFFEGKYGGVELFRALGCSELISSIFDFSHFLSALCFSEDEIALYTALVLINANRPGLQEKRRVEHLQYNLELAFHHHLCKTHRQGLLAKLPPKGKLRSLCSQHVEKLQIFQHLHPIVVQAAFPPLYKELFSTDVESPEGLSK
#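 Stably transfected Drosophila Schneider cells are the test system, with ROR gamma fused to Gal4 and luciferase under UAS control; luminescence is read after 20 hr of 700 uM copper sulfate induction at ambient temperature.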
# * marks the source's active call; other numbers are inactive results; ? = inconclusive; / = not tested or not shown; [ ] = dose if it differs, or a comment. In the library only some 8.1% were active in any assay of this set; here they are far more common. Unless noted, the call rests on the fitted dose curve; in most records, active means well fitted curve in the direction sought with a large enough effect; inconclusive means small, poorly fitted or top-dose-only effect, or another doubt; inactive means no such curve, though single readings can be large; an effect the other way counts as inactive or inconclusive. Potency means the concentration at half of the fitted maximal effect.
SMILES,ClpP mod,PINK1 expr mod,Gal4-VP16 FLuc,Sfp inh,Epigenetic derep,RORgamma inh
COc1cccc(C(=O)NC(=S)Nc2ccc([N+](=O)[O-])cc2C)c1,1%,16%,?,-4%,1%,7.1µM*
O=C(CN1C(=O)CCc2cc(S(=O)(=O)N3CCCCC3)ccc21)NCc1ccc(Cl)cc1,22%,1%,/,/,-4%,/
S=C(Nc1ccc(Cl)cc1Cl)NC1CCCCC1,-1%,2%,0.89µM*,9%,1%,?
CCN(CC)S(=O)(=O)c1ccc2oc(SCC(=O)NC3CC3)nc2c1,1%,4%,-2%,40µM*,/,1%
COc1cc(/C=C2\SC(=O)NC2=O)ccc1Oc1ccc([N+](=O)[O-])cn1,/,6%,?,79µM*,-1%,?
Oc1c(C(c2ccccn2)N2CCCCC2)cc(Cl)c2cccnc12 (stereo not drawn),2%,1%,?,5%,?,2.8µM*
Cc1oc2ccc(O)c(CN(C)Cc3ccccc3)c2c1C(=O)Nc1cccc(C(F)(F)F)c1,-27%,?,/,/,-2%,/
CC1=C(/C=C/C(C)=C\C=C\C(C)=C\C(=O)O)C(C)(C)CCC1,/,/,5%,13%,1%,?
CCCn1c(=O)c(C(=O)NNC(=O)c2ccc(Cl)cc2Cl)c(O)c2ccccc21,0%,4%,-15%,24%,/,-43%
COC(=O)CCC(=O)Nc1sc2c(c1C#N)CCCC2,28µM*,10%,5%,-26%,-3%,45%
CCOc1cc2c(cc1OCC)C(CC(=O)O)N(C(=O)Nc1ccc(Br)c(C)c1)CC2 (stereo not drawn),-8%,0%,/,/,-3%,/
CCN(CC)c1ccc(/C=C(\C#N)c2ccccn2)cc1,/,2%,7.1µM*,-56%,18µM*,6.3µM*
CCOc1ccc2[nH]c(=O)c(C(c3nnnn3Cc3ccco3)N3CCCC(C)C3)cc2c1 (stereo not drawn),-24%,0%,-3%,13µM*,-2%,28%
O=C(NCc1cccnc1)c1cnn(-c2ncc3c(n2)-c2ccccc2CCC3)c1C1CC1,/,0%,/,/,/,/
COc1ccccc1CC(=O)Nc1ccc(Cl)cc1C(=O)O,/,1%,-4%,7%,-7%,1%
CCOC(=O)C1CCN(CC(=O)Nc2c(C(=O)OC)[nH]c3ccc(Cl)cc23)CC1,28µM*,1%,10µM*,15%,0%,?
Cc1cccc(C(=O)NCC(c2ccc3c(c2)OCO3)N2CCN(c3ccccc3F)CC2)c1 (stereo not drawn),-4%,0%,/,/,0%,/
Cc1cccc(Cn2c(C)nc3c(N)c(C)c(C)cc32)c1,/,2%,?,-13%,0%,13µM*
CC1CCN(c2nc3ccc(C(=O)NCc4ccc(Cl)cc4)cc3s2)CC1,-2%,1%,/,/,-4%,/
Cc1ccc(-c2noc(-c3cccnc3NCc3ccc(Cl)cc3)n2)cc1,?,0%,/,/,-4%,/
O=C(CCN1CCOCC1)NNC(=S)NC(=O)c1ccccc1,/,5%,-1%,45µM*,-1%,14µM*
Cc1cccc(N2CN(Cc3ccco3)CNC2=S)c1C,-2%,0%,11µM*,24%,1%,7.1µM*
Cc1ccc(C)c(NC(=O)Cn2cc(S(=O)(=O)Cc3cccc(Cl)c3)c3ccccc32)c1,-1%,?,/,/,?,/
O=S(=O)(Nc1ccc(-c2cn3ccccc3n2)cc1)c1ccccc1,-28%,2%,8%,-3%,1%,24%
O=[N+]([O-])c1ccc(NC(=S)NCCc2ccc(Cl)cc2)cc1,-2%,?,3.5µM*,?,-3%,0.63µM*
SMILES,ClpP mod,PINK1 expr mod,Gal4-VP16 FLuc,Sfp inh,Epigenetic derep,RORgamma inh
Cc1cc(C)n(-c2nc3ccccc3c(=O)n2OCc2ccc(F)cc2)n1,-2%,0%,?,-6%,-5%,?
COc1ccc(/C=C/C(=O)c2ccccn2)cc1,/,2%,11µM*,28µM*,2%,11µM*
C=CCOc1cccc(CNCCCN2CCOCC2)c1,14µM*,0%,-3%,-12%,0%,-8%
CCC(=O)NC(=S)NNC(=O)c1ccc(OC)cc1,-2%,/,-3%,56µM*,-1%,-19%
Fc1ccc(-c2cnc3n2CCCCC3)cc1,/,1%,-15%,11%,0%,11µM*
Cc1cc(C)c(C#N)c(SCC(=O)c2ccccc2)n1,0%,7%,-7%,-10%,-5%,2%
CC(=O)Oc1c(C)cc(Cl)cc1C(=O)Nc1ccc([N+](=O)[O-])cc1Cl,2%,?,1µM*,11%,-3%,1µM*
S=C(NNc1ccc2ccccc2c1)NC1CCCCC1,-5%,9%,2.8µM*,7%,2%,2.8µM*
COc1ccc(C(=O)CCC(=O)Nc2ccc(C)c(Cl)c2)cc1,2%,0%,/,/,0%,/
CCCCC(Sc1nc2cc3c(cc2c(=O)n1CCCC(=O)NCc1ccc2c(c1)OCO2)OCO3)C(=O)OCC (stereo not drawn),2%,0%,/,/,0%,/
CC(C)NC(=O)NC(=O)COC(=O)CCCSc1nc2ccccc2s1,/,1%,6.3µM*,8%,2%,11µM*
CC1(C)CC(=O)C(C=Nc2cccnc2/N=C/C2=C(O)CC(C)(C)CC2=O)=C(O)C1,/,2%,-13%,20%,-5%,10µM*
CC(C)N(C(=S)Nc1cccc(C(F)(F)F)c1)C(C)c1ccccn1 (stereo not drawn),1%,32µM*,3%[10 µM],-8%,0%,?
CCOC(=O)N1CCN(CC(O)COCC2=CCC3CC2C3(C)C)CC1 (stereo not drawn),1%,2%,-7%,79µM*,1%,27%
Cc1ccc(C2CC(=O)N3CN(c4ccc(Br)cc4)CSC3=C2C#N)o1 (stereo not drawn),-1%,1%[38.3 µM],7%,1.3µM*,0%,28%
Cc1cc(C)c(C)c(OCCN2CC(C)OC(C)C2)c1 (stereo not drawn),2%,5%,-4%,45µM*,/,1%[1.91 µM]
Cc1cc(NC(=O)/C(C#N)=C/c2ccc(-c3cccc(C(F)(F)F)c3)o2)n(-c2ccccc2)n1,-4%,11%,?,0%,?,-11%
NC(N)=Nc1nc(-c2ccccc2)c2ccccc2n1,/,0%,?,50µM*,0%,?
CCc1nc(N(CC)CC)c2oc3ccccc3c2n1,-8%,3%,?,-4%,-2%,14µM*
Cc1cc2oc(C(=O)Nc3sc4c(c3C(=O)NCc3ccccc3)CCCC4)cc(=O)c2cc1C,-1%,3%,/,/,-2%,/
CC12CCC(C/C1=N\N=C1\NC(=O)/C(=C\c3ccc(Cl)cc3)S1)C2(C)C (stereo not drawn),-3%,23%,10µM*,20%,-1%,?
O=C(NC(=S)NCc1ccccc1)C1CCCCC1,13µM*,-3%,7.1µM*,16%,0%,1.6µM*
Cc1ccc(S(=O)(=O)N(CC(=O)NCc2ccco2)C2CCCCC2)cc1,1%,7%[38.3 µM],7%,-15%,-1%,40%
